# According to PubChem BioAssay:
# Several values for one entry are separate records, joined by “and”; a condition that tells them apart may be missing. Equal values may be shown once. Records with an inconclusive call do not appear. For some of these results: Potency and affinity values are given separately. Activity calls are given as the source filed them.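 How the source made its calls, unless noted: active means compounds killing one labelled cell type while sparing the other, by normalised counts and ratio limits, not self-fluorescent; inactive means the rest.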
# How the values were obtained:
# [1] = differential killing of epithelial or mesenchymal cells, primary screen, imaging, PC-3E GFP, TEM4-18 mCherry, co-culture (AID 1345086); details: imaging cell counts, at 1 µM; for red/green cell ratio (normalised): actives lie on both sides;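 on all read-outs here: cells exposed to compound for 72 h before imaging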;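 on red/green cell ratio (normalised): normalised mesenchymal count divided by normalised epithelial count so high means epithelial killing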
# [2] = tested on: Aerobactin synthetase IucA (Klebsiella pneumoniae hvKP1); experiment: Biochemical IucA enzyme inhibition primary screen of the Spectrum library (AID 1346200; call rule not given here;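 further: 100% = wells without compound and 0% = wells lacking enzyme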); details: malachite green pyrophosphate, A620, at 8 µM, stronger effect = lower value
# [3] = liver-stage malaria parasite growth inhibition, primary screen, cell-based, HepG2, luciferase luminescence, HepG2 viability (AID 624349; in the data active means parasite load remaining mostly below about 12%, no sharp cut-off; inactive means mostly above about 10%;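 further: 100% = mean of DMSO negative control wells on the same plate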); details: P. berghei liver stage in HepG2, luciferase luminescence, concentration not given here; parasite load remaining: stronger effect = lower value; viability: measured here: HepG2 viability without parasites
# [4] = biological target: NAD(+) hydrolase SARM1 (Homo sapiens) (UniProt Q6SZW1); experiment: SARM1 TIR NADase inhibitors, cell lysate, NAD-Glo luminescence (AID 1508614;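 active means compound whose remaining NAD level is above about 45 nM, limit read from the data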); details: SAM-TIR HEK293T lysate NADase, at 1 µM, stronger effect = higher value
# [5] = biological target: Mitogen-activated protein kinase 7 (Homo sapiens) (UniProt Q13164); experiment: ERK5 transactivation activators in reporter cells, primary screen, cell-based, HTS (AID 1508626;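 active means luciferase signal above three times the same-plate solvent-only control wells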;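 further: luciferase driven by Gal4-ERK5 fusion binding five Gal4 sites before minimal TATA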); details: HeLa Gal4-ERK5 transactivation, 18 h, at 5 µM, stronger effect = higher value
# [6] = polyglutamine-triggered caspase-3 activation inhibitors, cell-based (AID 1583); details: polyglutamine-induced caspase-3 activation, cell assay; stronger effect = higher value;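 tested at 10 µM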
# [7] = suppressors of polyQ aggregation in yeast, 75Q-TubU reporter (AID 1593); details: Yeast 75Q polyglutamine aggregation reporter
# [8] = rescue of polyQ-huntingtin neuronal dysfunction in worms, whole organism, C. elegans mechanosensory neurons, N-terminal huntingtin (AID 1599); details: touch response, stronger effect = higher value
# [9] = inhibitors of mitochondrial cytochrome c release, biochemical, purified mitochondria (AID 1603); details: stronger effect = lower value;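 further: mouse liver mitochondria challenged with calcium chloride; signal normalized to the plate average as 100%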
# [10] = inhibitors of polyQ protein aggregation (AID 1604); details: polyglutamine-induced protein aggregation inhibition assay; stronger effect = higher value; tested at 2.5 µM
# [11] = enhancers of glutamate uptake in motor neurons, MN-1 cell line (AID 1612); details: MN-1 motor neuron cells, stronger effect = higher value;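 further: tested at 1 µM final; 0% = mean of DMSO vehicle wells on each plate; positive means more glutamate uptake than control and negative means less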
# [12] = reducers of polyQ inclusions in PC12 cells, cell-based, NGF-treated PC12, GFPQ80 (AID 1614); details: PC12 NGF-treated GFP-polyQ80 inclusion reduction;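 further: lower means fewer inclusions and 0 means no inclusions at all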
# [13] = suppressors of polyglutamine aggregation in yeast, 75Q-TubH (AID 1616); details: S. cerevisiae 75Q-TubH polyglutamine aggregation suppression; stronger effect = higher value
# [14] = sensitizers of A549 cells to miR-34 induction, primary screen, imaging, A549 dox-inducible miR-34, nuclei and caspase counts (AID 1347080;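 active means compounds whose cell count with miR-34 switched on is under 0.7 times the count with it off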); details: A549 miR-34 inducible, Hoechst nuclei count, 48 h
# [15] = growth inhibition of DIPG glioma cells, dose response, cell-based, SU-DIPG-XIII, MIPE5.0, CellTiter-Glo, qHTS (AID 1347064; cut-off not given, nearly all actives have AC50 up to about 23 µM); details: SU-DIPG-XIII viability, CellTiter-Glo ATP luminescence
# [16] = JHH-DIPG-1 glioma cell viability, MIPE5.0 library, CellTiter-Glo luminescence, qHTS (AID 1347067; cut-off not given, nearly all actives have AC50 up to about 26 µM;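 further: cells exposed to compound for 48 hours before readout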); details: JHH-DIPG-1 glioma viability, CellTiter-Glo ATP luminescence
# [17] = growth inhibition of DIPG glioma cells, dose response, cell-based, SU-DIPG-XVII, MIPE5.0, CellTiter-Glo, qHTS (AID 1347060; cut-off not given, nearly all actives have AC50 up to about 26 µM); details: SU-DIPG-XVII viability, CellTiter-Glo ATP luminescence
# [18] = growth inhibition of DIPG glioma cells, dose response, cell-based, JHH-DIPG-1, MIPE4.0, CellTiter-Glo, qHTS (AID 1347062; cut-off not given, nearly all actives have AC50 up to about 27 µM); details: JHH-DIPG-1 viability, CellTiter-Glo ATP luminescence
# [19] = viability loss in pontine glioma line – cell-based, SU-DIPG-XXV, MIPE5.0, CellTiter-Glo, qHTS, dose response (AID 1347065; cut-off not given, nearly all actives have AC50 up to about 26 µM;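 further: cells exposed to compound for 48 hours before ATP readout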); details: CellTiter-Glo ATP luminescence
# [20] = SU-DIPG-VI glioma cell viability, MIPE4.0 library, CellTiter-Glo luminescence, qHTS (AID 1347066; cut-off not given, nearly all actives have AC50 up to about 30 µM;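 further: cells exposed to compound for 48 hours before readout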); details: CellTiter-Glo ATP luminescence
# [21] = counts scaled to control wells, 1 = unselective
# [22] = measured here: epithelial PC-3E GFP cell survival
# [23] = measured here: mesenchymal TEM4-18 mCherry cell survival
# [24] = measured here: relative caspase fold change +Dox/-Dox
# [25] = measured here: total cells with miR-34 induction, stronger effect = lower value
# [26] = measured here: total cells without miR-34 induction
# Sequence of NAD(+) hydrolase SARM1 (Homo sapiens) (Q6SZW1 whole entry, looked up, the tested form may be a part): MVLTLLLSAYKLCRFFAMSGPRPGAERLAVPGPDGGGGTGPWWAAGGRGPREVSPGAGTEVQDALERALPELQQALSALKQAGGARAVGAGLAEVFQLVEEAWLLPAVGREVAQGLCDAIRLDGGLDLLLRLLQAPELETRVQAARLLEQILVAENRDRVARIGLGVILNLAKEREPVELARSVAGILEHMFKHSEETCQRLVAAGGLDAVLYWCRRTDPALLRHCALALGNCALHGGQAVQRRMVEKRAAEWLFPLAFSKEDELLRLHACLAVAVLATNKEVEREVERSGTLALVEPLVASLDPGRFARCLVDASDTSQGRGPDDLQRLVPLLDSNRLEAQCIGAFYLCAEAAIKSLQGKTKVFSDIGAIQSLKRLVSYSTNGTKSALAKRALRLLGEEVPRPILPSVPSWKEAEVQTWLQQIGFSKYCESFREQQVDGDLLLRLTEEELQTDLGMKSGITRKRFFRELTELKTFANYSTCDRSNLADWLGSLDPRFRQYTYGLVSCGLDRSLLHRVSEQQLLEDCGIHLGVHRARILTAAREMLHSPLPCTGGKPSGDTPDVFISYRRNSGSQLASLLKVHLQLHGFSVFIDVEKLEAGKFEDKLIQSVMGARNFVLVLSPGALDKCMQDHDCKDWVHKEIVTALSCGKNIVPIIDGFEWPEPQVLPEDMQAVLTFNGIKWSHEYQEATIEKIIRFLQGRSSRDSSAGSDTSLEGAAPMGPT
# Sequence of Mitogen-activated protein kinase 7 (Homo sapiens) (Q13164 whole entry, looked up, the tested form may be a part): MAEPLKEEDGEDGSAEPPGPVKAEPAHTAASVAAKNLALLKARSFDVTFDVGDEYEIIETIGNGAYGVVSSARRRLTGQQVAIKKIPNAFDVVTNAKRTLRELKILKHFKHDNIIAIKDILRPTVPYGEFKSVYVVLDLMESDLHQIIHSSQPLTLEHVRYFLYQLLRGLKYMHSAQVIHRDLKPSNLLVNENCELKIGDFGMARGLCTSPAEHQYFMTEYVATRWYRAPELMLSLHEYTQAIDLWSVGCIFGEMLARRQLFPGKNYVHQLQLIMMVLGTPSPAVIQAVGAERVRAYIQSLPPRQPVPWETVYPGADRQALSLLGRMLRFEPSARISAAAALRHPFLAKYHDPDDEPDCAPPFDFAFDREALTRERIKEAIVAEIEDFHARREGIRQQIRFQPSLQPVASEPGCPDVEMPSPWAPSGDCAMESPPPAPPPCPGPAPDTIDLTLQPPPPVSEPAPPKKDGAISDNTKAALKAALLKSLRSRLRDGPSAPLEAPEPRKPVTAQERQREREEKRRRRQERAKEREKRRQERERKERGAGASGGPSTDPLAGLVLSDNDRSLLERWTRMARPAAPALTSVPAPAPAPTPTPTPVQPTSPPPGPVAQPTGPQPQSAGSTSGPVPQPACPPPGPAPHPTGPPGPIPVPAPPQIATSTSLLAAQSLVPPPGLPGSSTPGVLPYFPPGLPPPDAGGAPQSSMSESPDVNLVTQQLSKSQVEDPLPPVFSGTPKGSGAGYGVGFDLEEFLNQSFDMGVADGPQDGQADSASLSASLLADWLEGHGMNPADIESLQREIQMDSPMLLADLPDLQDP
structure (smiles),measurement,setting,value
O=C1NCC[C@H]1O,red/green cell ratio (normalised),[1]; [21],0.95 (inactive)
same,normalised cell number,[1]; [22],1.13
same,normalised cell number,[1]; [23],1.08
COc1cc2c(cc1OC)[C@@H]1C(=O)c3ccc4c(c3O[C@@H]1CO2)CC(C(C)C)O4 (stereo partly specified),red/green cell ratio (normalised),[1],1.13 (inactive)
same,normalised cell number,[1]; [22],0.56
same,normalised cell number,[1]; [23],0.64
same,activity remaining,[2],114% (inactive)
CCN1C[C@]2(OC(=O)c3ccccc3NC(C)=O)CCC(OC)[C@]34C1[C@@H](CC23)[C@@]1(O)CC(OC)[C@H]2CC4C1(O)[C@H]2OC (stereo partly specified),red/green cell ratio (normalised),[1],1 (inactive)
same,normalised cell number,[1]; [22],0.94
same,normalised cell number,[1]; [23],0.93
COc1cc([C@@H]2c3cc4c(cc3[C@H](OC(C)=O)C3COC(=O)[C@@H]32)OCO4)cc(OC)c1OC (stereo partly specified),red/green cell ratio (normalised),[1]; [21],0.81 (inactive)
same,normalised cell number,[1]; [22],0.2
same,normalised cell number,[1]; [23],0.16
CC(=O)OCC1=C(C(=O)O)N2C(=O)[C@@H](N)C2SC1 (stereo partly specified),red/green cell ratio (normalised),[1],1.18 (inactive)
same,normalised cell number,[1]; [22],0.96
same,normalised cell number,[1]; [23],1.14
COC[C@]12CN(C=O)C3[C@@H]4[C@H](OC)C1[C@]3(C1CC3(O)C(OC)C(O)C4(OC(C)=O)C1C3OC(=O)c1ccccc1)[C@@H](OC)C[C@H]2O (stereo partly specified),red/green cell ratio (normalised),[1],1 (inactive)
same,normalised cell number,[1]; [22],1.06
same,normalised cell number,[1]; [23],1.06
same,activity remaining,[2],118% (inactive)
O=C1CC2OCC=C3CN4CC[C@]56c7ccccc7N1C5[C@H]2[C@@H]3CC46 (stereo partly specified),red/green cell ratio (normalised),[1]; [21],1.12 (inactive)
same,normalised cell number,[1]; [22],1.02
same,normalised cell number,[1]; [23],1.14
CC[C@H]1CN2CCC1C[C@@H]2[C@H](O)c1ccnc2ccc(OC)cc12 (stereo partly specified),red/green cell ratio (normalised),[1]; [21],0.88 (inactive)
same,normalised cell number,[1]; [22],1.22
same,normalised cell number,[1]; [23],1.07
O=C1CCCC2C3CC(CN12)[C@@H]1CCCCN1C3 (stereo partly specified),red/green cell ratio (normalised),[1]; [21],1.13 (inactive)
same,normalised cell number,[1]; [22],0.86
same,normalised cell number,[1]; [23],0.98
same,activity remaining,[2],119% (inactive)
C[C@]12CC[C@H](O)C[C@H]1CCC1C2CC[C@]2(C)[C@@H](C3=CC(=O)OC3)[C@@H](O)C[C@]12O (stereo partly specified),red/green cell ratio (normalised),[1],0.39 (active)
same,normalised cell number,[1]; [22],0.91
same,normalised cell number,[1]; [23],0.35
CNC(C)[C@H](O)c1ccccc1 (stereo partly specified),parasite load remaining,[3],77% (inactive)
same,viability,[3],74.2%
same,red/green cell ratio (normalised),[1],1.42 (inactive)
same,normalised cell number,[1]; [22],0.95
same,normalised cell number,[1]; [23],1.35
same,activity remaining,[2],87.2% (inactive)
same,remaining NAD,[4],10 nM (inactive)
same,luciferase signal,[5],52 AU (inactive)
CCN1C[C@@]2(COC)C3[C@@H](OC)[C@H]4[C@@H]1[C@]3(C(OC)C[C@H]2O)C1C[C@@]2(O)[C@H](OC(=O)c3ccccc3)C1[C@]4(OC(C)=O)[C@@H](O)[C@@H]2OC (stereo partly specified),inhibition,[6],-1.76%
same,score,[7],0.9
same,rescue above control,[8],-1.73
same,cytochrome c release ratio,[9],0.91
same,inhibition of aggregation,[10],65.4%
same,glutamate uptake change,[11],9.78%
same,inclusion score,[12],2
same,aggregation suppression score,[13],1.1
same,parasite load remaining,[3],85.5% (inactive) and 32.5% (inactive)
same,viability,[3],79.4% and 105%
same,red/green cell ratio (normalised),[1],1.07 (inactive)
same,normalised cell number,[1]; [22],1.01
same,normalised cell number,[1]; [23],1.07
same,activity remaining,[2],113% (inactive)
same,fold change,[14]; stronger effect = lower value,0.875 (inactive)
same,fold change,[14]; [24],3.63
same,cell count,[14]; [25],11000
same,cell count,[14]; [26],12600
N#CC(O[C@@H]1O[C@H](CO[C@@H]2O[C@H](CO)[C@@H](O)[C@H](O)[C@H]2O)[C@@H](O)[C@H](O)[C@H]1O)c1ccccc1 (stereo partly specified),inhibition,[6],3.65%
same,score,[7],1.42
same,rescue above control,[8],-2.1
same,cytochrome c release ratio,[9],1.2
same,inhibition of aggregation,[10],36.6%
same,glutamate uptake change,[11],14%
same,inclusion score,[12],2
same,aggregation suppression score,[13],1.51
same,parasite load remaining,[3],116% (inactive)
same,viability,[3],70.2%
same,red/green cell ratio (normalised),[1],1 (inactive)
same,normalised cell number,[1]; [22],0.94
same,normalised cell number,[1]; [23],0.94
same,activity remaining,[2],123% (inactive)
same,outcome,[15],inactive
same,outcome,[16],inactive
CC1(C)C(=O)C=C[C@@]2(C)C1=C(O)C(=O)[C@]1(C)C2CC[C@@]2(C)[C@H](c3ccoc3)C[C@H]3O[C@]321 (stereo partly specified),red/green cell ratio (normalised),[1],1.22 (inactive)
same,normalised cell number,[1]; [22],0.97
same,normalised cell number,[1]; [23],1.19
same,activity remaining,[2],116% (inactive)
C[C@]12CCC(=O)C=C1C=CC1C2CC[C@@]2(C)C1CC[C@@]2(O)CCC(=O)O (stereo partly specified),parasite load remaining,[3],99.8% (inactive) and 46.1% (inactive)
same,viability,[3],62.7% and 93.1%
same,red/green cell ratio (normalised),[1],1.24 (inactive)
same,normalised cell number,[1]; [22],0.95
same,normalised cell number,[1]; [23],1.17
same,activity remaining,[2],110% (inactive)
same,fold change,[14]; stronger effect = lower value,0.912 (inactive)
same,fold change,[14]; [24],3.05
same,cell count,[14]; [25],12000
same,cell count,[14]; [26],13100
same,remaining NAD,[4],10 nM (inactive)
same,luciferase signal,[5],60 AU (inactive)
Cc1c(O)c(O)cc2c1CC=C1[C@@]2(C)CC[C@@]2(C)C3C[C@](C)(C(=O)O)CC[C@]3(C)CC[C@]12C (stereo partly specified),red/green cell ratio (normalised),[1],0.65 (inactive)
same,normalised cell number,[1]; [22],0.64
same,normalised cell number,[1]; [23],0.41
same,activity remaining,[2],103% (inactive)
C#CC1(O)CCC2C3CCC4=CC(=O)CCC4(C)C3CCC21C (stereo unspecified),inhibition,[6],4.95%
same,score,[7],0.22
same,rescue above control,[8],3.19
same,cytochrome c release ratio,[9],0.95
same,inhibition of aggregation,[10],63.6%
same,glutamate uptake change,[11],12.9%
same,inclusion score,[12],2
same,aggregation suppression score,[13],1.19
same,parasite load remaining,[3],62% (inactive) and 21.3% (inactive)
same,viability,[3],93.9% and 81%
same,red/green cell ratio (normalised),[1],0.77 (inactive)
same,normalised cell number,[1]; [22],1.21
same,normalised cell number,[1]; [23],0.93
same,activity remaining,[2],112% (inactive)
same,outcome,[17],inactive
same,outcome,[18],inactive
same,outcome,[15],inactive
same,outcome,[19],inactive
same,outcome,[20],inactive
same,fold change,[14]; stronger effect = lower value,0.935 (inactive)
same,fold change,[14]; [24],2.1
same,cell count,[14]; [25],10400
same,cell count,[14]; [26],11100
C[C@@H]1O[C@@H](O[C@H]2C[C@@H](O)[C@]3(CO)C4C(CC[C@]3(O)C2)[C@@]2(O)CC[C@H](C3=CC(=O)OC3)[C@@]2(C)C[C@H]4O)[C@H](O)[C@H](O)[C@H]1O (stereo partly specified),inhibition,[6],78.5%
same,score,[7],1.02
same,rescue above control,[8],3.58
same,cytochrome c release ratio,[9],1.01
same,inhibition of aggregation,[10],75%
same,glutamate uptake change,[11],-21.6%
same,inclusion score,[12],2
same,aggregation suppression score,[13],1.24
same,parasite load remaining,[3],242% (inactive) and -0.205% (inactive)
same,viability,[3],38.6% and 15.3%
same,red/green cell ratio (normalised),[1],0.13 (inactive)
same,normalised cell number,[1]; [22],0.14
same,normalised cell number,[1]; [23],0.02
same,activity remaining,[2],122% (inactive)
same,fold change,[14]; stronger effect = lower value,0.536 (active)
same,fold change,[14]; [24],2.2
same,cell count,[14]; [25],195
same,cell count,[14]; [26],364
